In PubChem BioAssay (Tox21):
Inconclusive results are not listed. Calls of active or inactive are those of the source. Unless noted, calls follow the shape of the dose curve; as a rule, active = well fitted curve in the direction sought with a large enough effect in the repeat runs; inconclusive = weak or mixed curves; inactive = no such curve, though single readings can be large; an effect the other way counts as inactive or inconclusive.

Legend:
[1] = qHTS assay to identify small molecule that activate the aryl hydrocarbon receptor (AhR) signaling pathway - cell viability counter screen (AID 743086);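 also: HepG2 liver cells carrying the AhR DRE luciferase reporter; series mostly up to about 70 µM; nearly all actives have a fitted effect of over 45% in size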
How it was run: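 HepG2-AhR-luc (HG2L7.5c1) cells, 4000/well, treated 24 h at 37 C with compound; viability measured as CellTiter-Fluor fluorescence after 30 min in the same wells as the luciferase read.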

[2] = target: Peroxisome proliferator-activated receptor gamma (Homo sapiens) (UniProt P37231); test: qHTS assay to identify small molecule agonists of the peroxisome proliferator-activated receptor gamma (PPARg) signaling pathway (AID 743094; active = well fitted activation curve with a large enough effect in the signal ratio in the repeat runs, not every such curve was filed as active; the % refers to the signal ratio)
Sequence of Peroxisome proliferator-activated receptor gamma (Homo sapiens) (P37231 whole entry, looked up): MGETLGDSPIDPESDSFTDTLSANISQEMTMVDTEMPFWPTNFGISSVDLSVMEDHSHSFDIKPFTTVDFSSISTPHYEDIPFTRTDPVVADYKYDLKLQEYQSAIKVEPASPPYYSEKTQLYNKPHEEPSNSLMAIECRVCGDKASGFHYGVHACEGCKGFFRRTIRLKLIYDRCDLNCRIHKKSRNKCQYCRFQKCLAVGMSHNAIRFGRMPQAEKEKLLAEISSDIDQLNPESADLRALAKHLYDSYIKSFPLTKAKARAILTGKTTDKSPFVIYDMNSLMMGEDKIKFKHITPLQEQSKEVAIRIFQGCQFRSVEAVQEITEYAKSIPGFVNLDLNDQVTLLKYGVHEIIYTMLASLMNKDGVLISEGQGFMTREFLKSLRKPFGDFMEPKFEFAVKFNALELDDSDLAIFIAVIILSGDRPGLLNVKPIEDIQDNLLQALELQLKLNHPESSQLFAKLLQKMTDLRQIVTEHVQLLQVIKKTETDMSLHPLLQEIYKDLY
How it was run: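 Cell-based bla reporter, HEK293H background, PPARg-driven UAS. Pre-incubation 5 h, 37C, 5% CO2. Compound 17 h, 37C. Substrate 1 h RT; fluorescence.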

[3] = qHTS assay to identify small molecule antagonists of the peroxisome proliferator-activated receptor gamma (PPARg) signaling pathway - cell viability counter screen (AID 743194); also: nearly all actives have a fitted effect of over 55% in size
How it was run: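 Cytotoxicity counter screen in PPARg-bla HEK293H cells, same wells as reporter assay. Compounds plus 50 nM rosiglitazone (final) for 17 h at 37 C, then viability read by CellTiter-Glo luminescence.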

[4] = qHTS assay for small molecule agonists of the antioxidant response element (ARE) signaling pathway (AID 743202; active = well fitted activation curve with a large enough effect in the signal ratio in the repeat runs, not every such curve was filed as active; the % refers to the signal ratio)
How it was run: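 HepG2 ARE-bla reporter line, 2,000 cells/well; 5 h preincubation 37 C/5% CO2; compound (DMSO) 16 h 37 C; B/G FRET substrate 2 h RT; fluorescence intensity.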

[5] = qHTS assay for small molecule agonists of the antioxidant response element (ARE) signaling pathway - cell viability counter screen (AID 743203; calls by dose curve; also: nearly all actives have a fitted effect of over 55% in size)
How it was run: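 Measured in the same wells as the beta-lactamase ARE reporter, this read-out is CellTiter-Glo luminescence from HepG2 ARE-bla cells given compounds for 16 hrs.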

[6] = qHTS assay for small molecule activators of the heat shock response signaling pathway - cell viability counter screen (AID 743209); also: nearly all actives have a fitted effect of over 50% in size
How it was run: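 Same-well multiplex: after 2.5 h room-temperature incubation with LiveBLAzer B/G substrate and fluorescence reading, CellTiter-Glo reagent was added to HSE-bla HeLa cells that had received compound for 5 h at 37 C; luminescence read after 30 min.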

[7] = qHTS assay to identify small molecule agonists of the peroxisome proliferator-activated receptor delta (PPARd) signaling pathway - cell viability counter screen (AID 743211); also: nearly all actives have a fitted effect of over 55% in size
How it was run: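 Counter screen for cytotoxicity run in parallel with the PPARd reporter screen. Beta-lactamase reporter HEK293H cells exposed to compounds 17 h; ATP-based CellTiter-Glo luminescence quantified viability.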

[8] = target: Peroxisome proliferator-activated receptor gamma (Homo sapiens) (UniProt P37231); test: qHTS assay to identify small molecule antagonists of the peroxisome proliferator-activated receptor gamma (PPARg) signaling pathway (AID 743191; calls by dose curve; also: series mostly up to about 63 µM; nearly all actives have a fitted effect of over 30% in size)
How it was run: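 GeneBLAzer PPARg UAS-bla HEK293H cells, 5 h post-plating, exposed to compounds 17 h at 37C. LiveBLAzer B/G FRET substrate added for 1 h at room temperature; beta-lactamase reporter read by fluorescence intensity.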

[9] = qHTS assay for small molecule activators of the heat shock response signaling pathway (AID 743210; active = well fitted activation curve with a large enough effect in the signal ratio in the repeat runs, with a control signal flat, not every such curve was filed as active; the % refers to the signal ratio;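 also: HeLa cells with beta-lactamase reporter driven by heat shock elements; series mostly up to about 63 µM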)
How it was run: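 Beta-lactamase reporter read-out: FRET substrate fluorescence after 2.5 h at RT, following 5 h compound treatment at 37 C of HeLa cells carrying HSE-driven bla reporter; quantitative HTS format.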
% is scaled to controls: 0 for no effect and ±100 for the full control effect.

CC(C)(C)c1ccc(-c2ccc(C(C)(C)C)cc2)cc1
inactive: Potency [1] | Potency [2] | outcome [3] | Potency [4] | outcome [5] | outcome [6] | outcome [7]

O=S(=O)(O)c1cccc2ccccc12
inactive: Potency [1] | Potency [2] | Potency [8] | outcome [3] | outcome [5] | outcome [6] | outcome [7]

c1coc(CNc2ncnc3nc[nH]c23)c1
inactive: Potency [1] | Potency [2] | outcome [3] | outcome [5] | outcome [6] | outcome [9] | outcome [7]

O=CN(CCO)CCO
inactive: Potency [1] | Potency [2] | Potency [8] | outcome [3] | outcome [5] | outcome [9] | outcome [7]

CCCCCCC1CCC(=O)O1 (stereo not drawn)
inactive: Potency [1] | Potency [2] | outcome [3] | Potency [4] | outcome [5] | outcome [6] | outcome [9] | outcome [7]

CC12CCC(C(=O)C1=O)C2(C)C (stereo not drawn)
inactive: Potency [1] | Potency [2] | outcome [3] | Potency [4] | outcome [5] | outcome [9] | outcome [7]

C=CCCCCCCCCC(=O)OCC
inactive: Potency [1] | Potency [2] | outcome [3] | outcome [5] | outcome [6] | outcome [9] | outcome [7]

O=Cc1cccc(Br)c1
inactive: Potency [1] | Potency [2] | Potency [8] | outcome [3] | outcome [5] | outcome [6] | outcome [9] | outcome [7]

COc1cc(C)nc(-n2nc(C)cc2OC)n1
inactive: Potency [1] | Potency [2] | Potency [4] | outcome [5] | outcome [7]

CCCCOCCOC(=O)COc1cc(Cl)c(Cl)cc1Cl
inactive: Potency [1] | outcome [3] | Potency [4] | outcome [5] | outcome [6] | outcome [7]

C[C@H]1[C@H](NC(=O)/C(=N/OC(C)(C)C(=O)O)c2csc(N)n2)C(=O)N1S(=O)(=O)O (stereo in doubt)
inactive: Potency [1] | outcome [3] | Potency [4] | outcome [5] | outcome [6] | outcome [9] | outcome [7]

CCOc1ccc2nc(S(N)(=O)=O)sc2c1
inactive: Potency [1] | Potency [2] | outcome [3] | outcome [5] | outcome [6] | outcome [9] | outcome [7]

CCN1CCOCC1
inactive: Potency [1] | Potency [2] | outcome [3] | Potency [4] | outcome [5] | outcome [6] | outcome [9] | outcome [7]

CC(C)NNC(=O)c1ccncc1
inactive: Potency [1] | Potency [2] | Potency [8] | outcome [3] | outcome [5] | outcome [6] | outcome [9] | outcome [7]

C[N+](C)(CCOc1ccccc1)Cc1cccs1
inactive: Potency [1] | outcome [3] | Potency [4] | outcome [5] | outcome [6] | outcome [9] | outcome [7]

CCO[Si](OCC)(OCC)c1ccccc1
inactive: Potency [1] | outcome [3] | Potency [4] | outcome [5] | outcome [6] | outcome [7]

O=C(O)CNC(=O)c1ccc(CO)o1
inactive: Potency [1] | Potency [2] | Potency [4] | outcome [5] | outcome [6] | outcome [9] | outcome [7]

C=CC(C)(CCC=C(C)C)OC(=O)CC (stereo not drawn)
inactive: Potency [1] | Potency [2] | Potency [4] | outcome [5] | outcome [6] | outcome [9] | outcome [7]

CCCCN(CCC(=O)OCC)C(C)=O
inactive: Potency [1] | Potency [2] | Potency [8] | Potency [4] | outcome [5] | outcome [6] | outcome [9] | outcome [7]

CN1CCN(c2cc3c(nn2)Oc2ccccc2N3C)CC1
inactive: Potency [1] | Potency [2] | outcome [3] | Potency [4] | outcome [5] | outcome [6] | outcome [7]

CCCCCCCCCCCCCCC(=O)O
inactive: Potency [1] | Potency [2] | outcome [3] | outcome [5] | outcome [6] | outcome [7]

CC[N+](CC)(CC(=O)Nc1c(C)cccc1C)Cc1ccccc1 (tested in a mixture with another compound)
inactive: Potency [1] | Potency [2] | Potency [8] | Potency [4] | outcome [5] | outcome [6] | outcome [7]

CCCCCCCCCCOc1cc2c(=O)c(C(=O)OCC)c[nH]c2cc1OCC
inactive: Potency [1] | Potency [2] | activation [4] -0.445% [at 8.36 µM] | viability change, negative = cytotoxic [5] -3.47% [at 8.36 µM] | activity change, negative = cytotoxicity [6] 1.04% [at 5.95 µM] | activation [9] -0.938% [at 5.95 µM] | activity change, negative = cytotoxicity [7] 8.81% [at 5.95 µM]

NC(=O)N1c2ccccc2CC(=O)c2ccccc21
inactive: Potency [1] | outcome [3] | Potency [4] | outcome [5] | outcome [6] | outcome [7]

CCCc1nn(C)c2c(=O)[nH]c(-c3cc(S(=O)(=O)N4CCN(C)CC4)ccc3OCC)nc12
inactive: Potency [1] | Potency [2] | Potency [8] | Potency [4] | outcome [5] | outcome [6] | outcome [9]

C=CN1CCCCCC1=O
inactive: Potency [1] | outcome [3] | Potency [4] | outcome [5] | outcome [6] | outcome [9]

CN1C(C)(C)CC(O)CC1(C)C
inactive: Potency [1] | Potency [2] | outcome [3] | Potency [4] | outcome [5] | outcome [6] | outcome [9] | outcome [7]
